The structures appear in SMILES notation. Inconclusive results are not listed. A call without a number means that no potency is given here. Calls of active or inactive are those of the source. Calls come from the whole dose curve; as a rule, active = well fitted activation curve with a large enough effect in the repeat runs; inconclusive = weak or mixed curves; inactive = flat fitted curve, though single readings scatter.
Potency is the fitted concentration of half-maximal effect.

This test in a line: A CellTox Green Cytotoxicity Assay to monitor cytotoxicity in HepG2 cells - 24 hour (AID 1224878). Note: nearly all actives have a fitted effect of over 45% in size. To be noted: CellTox Green fluorescence; series mostly up to 76.8 µM. The text has this: National Center for Advancing Translational Sciences [NCATS]
NIH Chemical Genomics Center [NCGC]
U.S. Environmental Protection Agency [EPA]
National Institutes of Environmental Health Sciences [NIEHS]
National Toxicology Program [NTP]
Cell-based models are critical for drug discovery. Determining the natural cytotoxic effects resulting from test compounds is an essential research activity. A CellTox Green Cytotoxicity Assay to monitor cytotoxicity in real time of continues cell culture during 40 hours of the compound treatment was used to screen Tox21 10K library compounds in HepG2 cells. CellTox Green Cytotoxicity Assay is a nonlytic, homogeneous, biofluorescent method to measure cytotoxicity in cell culture after experimental manipulation. The assay system uses a proprietary asymmetric cyanine dye that is excluded from viable cells but preferentially stains the dead cell's DNA. […] Viable cells produce no appreciable increases in fluorescence. Therefore, the fluorescence signal produced by the binding interaction with dead cell DNA is proportional to cytotoxicity.
The mixture of HepG2 cell suspension and reagents were dispensed at 600cells/6 ul/well in 1536-well tissue culture treated black solid bottom plates using a Multidrop dispenser. After the assay plates were incubated at a 37 C/5% CO2 incubator for 5 hours, 23 nL of compounds dissolved in DMSO, positive and negative controls was transferred to the assay plate by a pintool work station. The plates were incubated at 37 C for 40 hours. The fluorescence intensity were measured at 0h, 8h, 16h, 24h, 32h and 40h time points using ViewLux plate reader during compound treatment.
Consider `C=CC1CC=CCC1` (stereo not given), for which the Potency result was “inactive”.

For `CCOC(=O)NC(=S)Nc1ccccc1NC(=S)NC(=O)OCC`, the Potency entry was “inactive”.

As for `CCN(CC)C(=O)[C@@H]1C=C2c3cccc4[nH]cc(c34)C[C@H]2N(C)C1`, the Potency entry was “inactive”.

In the case of `CC1=C(C(=O)O)N2C(=O)[C@@H](N)[C@H]2SC1`, the cytotoxicity is -8.35% [at 15.8 µM] (inactive).

On to `CC(C)COP(=O)(OCC(C)C)OCC(C)C`, for which the Potency entry is “inactive”.

For `CCc1cc2c(s1)-n1c(C)nnc1CN=C2c1ccccc1Cl`, the Potency result is “inactive”.

On to `[O]=[Cd]`, for which the Potency entry is “inactive”.

With `CNC(=O)Oc1ccccc1C1OCCO1`, the Potency entry was “inactive”.

With `COP(=S)(OC)Oc1c(Cl)cc(C)cc1Cl`, the Potency result was “inactive”.

Take `Fc1cc(Br)ccc1CBr`: the Potency result is “inactive”.

Turning to `CC(=O)[C@H]1CC[C@H]2[C@@H]3CC[C@H]4C[C@H](O)CC[C@]4(C)[C@H]3C(=O)C[C@]12C`, the Potency entry is “inactive”.

Consider `C(CCOCC1CO1)COCC1CO1` (stereo not given), for which the Potency entry is “inactive”.

On to `Nc1cc(Cl)ccc1O`, for which the Potency entry is “inactive”.

Consider `COC(=O)c1c(C(F)F)nc(C(F)(F)F)c(C2=NCCS2)c1CC(C)C`, for which the Potency result is “inactive”.

With `C[N+](=O)[O-]`, the Potency result was “inactive”.

Turning to `CNC(=O)N(C)c1nc2ccccc2s1`, the Potency entry is “inactive”.

Turning to `CCC(=O)C(CCN(C)C)(c1ccccc1)c1ccccc1`, the Potency result is “inactive”.

As to `Cc1coc2c1CCC(C)C2` (stereo not given), the Potency entry is “inactive”.

`COc1ncc(F)c2nc(S(=O)(=O)Nc3c(F)cccc3F)nn12`: the Potency result was “inactive”.

`O=C1OC(=O)C2C1C1(Cl)C(Cl)=C(Cl)C2(Cl)C1(Cl)Cl` (stereo not given): the Potency entry is “inactive”.

Regarding `CCS(=O)(=O)C(C)(C)S(=O)(=O)CC`, the Potency result was “inactive”.

As for `CCC/C(=N\OCC)C1=C(O)CC(CC(C)SCC)CC1=O` (stereo not given), the Potency result is “inactive”.

On to `C#C[C@]1(O)C=C[C@H]2[C@@H]3CCC4=CC(=O)CC[C@@H]4[C@H]3CC[C@@]21CC`, for which the Potency entry is “inactive”.

Regarding `CC1(C)C(=O)NC(=O)NC1=O`, the Potency entry was “inactive”.

As for `c1ccc(N2CCNCC2)cc1`, the Potency result was “inactive”.

With `CC1COC2(c3ccccc3Cl)c3cc(Cl)ccc3NC(=O)CN12` (stereo not given), the Potency entry is “inactive”.

For `COC(=O)c1ccccc1S(=O)(=O)NC(=O)Nc1nc(C)cc(C)n1`, the Potency result is “inactive”.

Consider `Cc1ncsc1CCCl`, for which the Potency result is “inactive”.

As to `c1cc[c]([Hg][c]2ccccc2)cc1`, the Potency is 43.6 µM (active).

Turning to `COc1cc(OC)nc(Sc2cccc(Cl)c2C(=O)O)n1`, the Potency entry was “inactive”.

Consider `C=CCC1=C(C)[C@@H](OC(=O)[C@@H]2[C@@H](C=C(C)C)C2(C)C)CC1=O`, for which the Potency was 49 µM (active).

For the molecule `N#Cc1c(Cl)cccc1Cl`, the Potency result was “inactive”.

`O=[N+]([O-])c1cccc2c([N+](=O)[O-])cccc12`: the Potency result is “inactive”.

On to `O=C(Oc1ccc(Br)cc1)N1CCN2CCC1CC2`, for which the Potency entry is “inactive”.

`CC1=C(C(=O)Nc2ccccc2)S(=O)(=O)CCO1`: the Potency entry is “inactive”.

For the molecule `O=[N+]([O-])c1cc(Cl)c(Cl)c(Cl)c1`, the Potency entry is “inactive”.

Regarding `O=NN1CCCCC1`, the Potency result is “inactive”.

In the case of `CC(C)(C)C(=O)C(Oc1ccc(Cl)cc1)n1cncn1` (stereo not given), the Potency result was “inactive”.

For `ClCCOCOCCCl`, the Potency entry is “inactive”.

Turning to `Cc1cc(C)nc(Nc2ccccc2)n1`, the Potency result is “inactive”.

(Values after PubChem BioAssay (Tox21).)
